According to PubChem BioAssay AID868 (SRMLSC, 2007):
Hit rate of the full screen: of about 190,000 compounds, about 3,500 (1.8%) were called active.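 The calls were made as follows: active = inhibition above a set limit, 3 SD over mean compound inhibition (cut at about 8.4% in these data); inactive = the rest.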 This excerpt belongs to a sample that is enriched for actives.

Experiment: inhibitors of the yeast RAM network, primary screen, dse1pr::URA3 reporter, 5-FOA selection (AID 868);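 also: 0% = DMSO-only wells with no growth and 100% = 10 µM 1-NA-PP1 full growth; inhibition rescues growth on 5-FOA so higher OD means more RAM inhibition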
Details: S. cerevisiae dse1pr::URA3 reporter, 5-FOA growth OD615, 2 d; at 50 µM; active compounds read high; analog-sensitive cbk1-as2 kinase mutant strain

inhibition, active:
CCOC(=O)c1c(NC(=O)CCC(=O)NCc2ccco2)sc2c1CCCC2 9.97%
Cc1ccc(SCC(=O)c2cc(C)c(OC(=S)N(C)C)c(C)c2)cc1 9.5%
O=c1oc2ccccc2cc1-c1csc(Nc2ccc(O)cc2)n1 11.1%
N/C(Cc1ccc([N+](=O)[O-])cc1)=N\OC(=O)COc1ccc2ccccc2c1 12%
C/C(CCC(=O)OC[C@H]1O[C@H](C#Cc2ccccc2)C=C[C@@H]1Oc1ccc(C)cc1)=N\OC[C@@H](O)[C@H]1O[C@@H]2OC(C)(C)O[C@@H]2[C@H]1O 11.1%
CCN(CC)S(=O)(=O)c1ccc(N(C)Cc2ccc(C(F)(F)F)cc2)nc1 11.1%
CN1C(=O)/C(=C\c2cc(Br)cs2)c2ccccc21 8.8%
O=C(Nc1ccc(Sc2ccc(Br)cc2)cc1)c1ccco1 9.42%
O=C(NNC(=O)c1cc2c(s1)CCCC2)c1ccccc1 9.1%
CCOc1cc(NC(=O)c2ccccn2)c(OCC)cc1NC(=O)c1ccc(OC)cc1 10.6%
CCC1C/C(=C/c2cccs2)C(=O)/C(=C/c2cccs2)C1 (centres undefined) 14.8%

inhibition, inactive:
CCc1ccc(-n2c(=S)sc3c(=O)n(-c4ccccc4OC)c(=S)[nH]c32)cc1 5.97%
C/C(N)=C(/C#N)C(=O)COC(=O)c1cc(-c2ccccc2)nc2ccc(Br)cc12 3.84%
Cc1ccc(-c2noc(CN3CCN(Cc4ccccc4)CC3)n2)cc1 1.83%
COc1ccc(-n2cnc3cc(C(=O)NC4CCCC4)ccc32)cc1 -0.87%
CCNc1nc(-c2cc3ccccc3o2)cs1 2.09%
COc1cccc(NC(=O)NCc2ccc(F)cc2)c1 5.02%
O=C(CC1C(=O)NCCN1Cc1ccc(-c2ccccc2)cc1)NCc1ccncc1 (centres undefined) -0.27%
O=C(CCS(=O)(=O)Cc1ccccc1)Nc1ccc2c(c1)OCCO2 3.16%
CCOc1ccc(C(=O)Nc2cccc(-c3ccc4nncn4n3)c2)cc1 3.23%
COCc1c(N)c(C)nc(Cl)c1C#N 0.6%
O=C(NCc1cccs1)C(=O)NCC1OCCCN1S(=O)(=O)c1ccc(F)cc1 (centres undefined) 3.25%
CCCCNC(=O)CSc1nc2ccc(NC(=O)CSc3nnc(COc4ccccc4C)n3C)cc2s1 6.51%
CCCCNC(=O)CSc1nc2ccc(NC(=O)CSc3nnc(N)s3)cc2s1 2.71%
Brc1ccc(C2=CC(c3ccco3)n3ncnc3N2)cc1 (centres undefined) 0.23%
Cc1cc(C)n(Cc2cnc(N3CCOCC3)s2)n1 0.36%
O=C(CSc1nc2ccccc2[nH]1)N/N=C/C=C\c1ccccc1[N+](=O)[O-] 0.9%
O=C(Cc1cccc2ccccc12)Nc1ccc2oc(-c3ccccc3)nc2c1 1.7%
C=CCn1c(N)c(S(=O)(=O)c2cccs2)c2nc3ccccc3nc21 1.69%
COc1ccc(-c2noc(-c3ccc(C)cc3)n2)cc1 7.68%
Cn1cc(/C=C/C(=O)N2CCCC(C(=O)c3ccc(C(F)(F)F)cc3)C2)cn1 (centres undefined) -1.92%
CNC(=O)c1[nH]cnc1C(=O)N[C@@H](CC(C)C)C(=O)OC(C)(C)C 0.13%
Cc1ccc(OC(=O)c2cc3ccccc3o2)cc1 0.41%
CCOc1cc(NS(=O)(=O)c2ccc(OC)cc2)c(OCC)cc1NC(C)=O 3.5%
Cc1nn(-c2ccccn2)c2c1C(c1ccncc1)C1=C(CC(C)(C)CC1=O)N2 (centres undefined) -0.66%
CC(C)=C1C2CCC1C1C(=O)N(NC(=O)c3ccco3)C(=O)C21 (centres undefined) -1.09%
CC(NC(=O)COC(=O)c1ccc(Cl)cc1O)c1ccc(F)cc1 (centres undefined) 3.6%
O=C(CNC(=O)c1cc2c(s1)CCC2)Nc1ccccc1Br 1.93%
CC1Cc2ccccc2N1C(=O)c1cc2sccc2n1Cc1ccccc1 (centres undefined) 2.9%
CC(C)Cc1nn2c(=O)cc(O)nc2s1 1.5%
COc1ccc(CCN(C)CCN2C(=O)c3ccccc3C2=O)cc1OC -0.11%
COc1ccc(C(=O)/C=C/Nc2ccccn2)cc1 2.71%
CCOc1ccc(/C=N/Nc2nncc(-c3ccccc3)n2)cc1OC -0.12%
S=c1[nH]nc(CSCc2ccc(Cl)cc2Cl)n1-c1ccccc1 4.95%
CCOC(=O)N1CCN(C(=O)c2cc3c(-c4ccc(Cl)cc4)nn(C)c3s2)CC1 -0.35%
Cc1ccc(-c2cc(C(=O)N/N=C/C=C/c3ccccc3)n[nH]2)o1 2.69%
Cc1cc(C)c(C#N)c(SCC(=O)NN2CC(=O)N(c3ccccc3F)CC2=O)n1 1.88%
Cc1ccc2[nH]c(C)c(CCNC(=O)NC3CCCCC3)c2c1 1.04%
COc1ccc(C2CC(c3cccs3)=NN2C(=O)COC(=O)c2cc3ccccc3cc2O)cc1OC (centres undefined) 4.23%
S=c1ccc2ccccc2[nH]1 -0.88%
Cn1nnnc1-c1cc(Cl)cc(Cl)c1 -0.86%
O=C1OCC2=C1C(c1ccccc1)CC(=O)N2c1cccc(F)c1 (centres undefined) 0.77%
FC(F)(F)c1cccc(Cc2noc(CN3CCC(N4CCCCC4)CC3)n2)c1 0.6%
COc1ccc(-c2noc(CSc3ccc(C)cc3)n2)cc1 2.24%
COc1ccc2cc(CCl)c(Cl)nc2c1 0.27%
CCC(C(=O)OCC(=O)Nc1ccccc1-c1ccccc1)c1ccccc1 (centres undefined) 6.39%
Cc1cc2[nH]ncc2cc1NC(=S)NC(=O)c1ccccc1 3.3%
CCc1ccc(/C=C2\SC(N3CCOCC3)=NC2=O)cc1 2.12%
COc1ccc(/C=C/C(=O)Nc2ccc3c(c2)OCCO3)cc1OC 1.12%
